# mIDH1 inhibitor – human IDH1 R132H inhibition. 390,000 compounds, 0.093% hits. IDH1-R132H enzyme, NADPH consumption, diaphorase/resazurin fluorescence. O75874. Potency, µM (titrated, usually from 76.6 µM), hits mostly inhibitors; further: nearly all actives have a fitted effect of over 65% in size
# Target sequence (O75874 whole entry R132H, stated change not applied): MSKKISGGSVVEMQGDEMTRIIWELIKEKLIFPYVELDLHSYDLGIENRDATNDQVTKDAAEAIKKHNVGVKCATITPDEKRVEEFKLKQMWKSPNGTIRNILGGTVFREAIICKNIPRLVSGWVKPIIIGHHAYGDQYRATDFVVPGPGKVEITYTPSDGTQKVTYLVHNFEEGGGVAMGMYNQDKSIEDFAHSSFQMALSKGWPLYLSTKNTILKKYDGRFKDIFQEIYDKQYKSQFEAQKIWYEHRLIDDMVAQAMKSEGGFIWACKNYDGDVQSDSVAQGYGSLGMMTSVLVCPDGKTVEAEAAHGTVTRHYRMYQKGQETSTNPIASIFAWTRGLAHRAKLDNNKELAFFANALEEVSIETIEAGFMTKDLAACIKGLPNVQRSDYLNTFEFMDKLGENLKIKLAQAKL
#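 IDH1-R132H (0.5 ug/mL dispensed) in pH 7.5 Tris buffer was preincubated 30 min with compound, then given a substrate mix of 0.016 mM NADPH and 2 mM alpha-KG for 80 min at room temperature; remaining NADPH was read by diaphorase/resazurin fluorescence.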
# BRCA1 expr act – activators of BRCA1 expression. 380,000 compounds, 1.1% hits. Potency, µM (highest dose often 46.1 µM), most hits filed as activators. MCF7-BRCA1-FFLuc reporter, luminescence, 48 h; response scale: scaled: vehicle 0%, 10 µM genistein 100%. AID 624202; further: nearly all actives have a fitted effect of over 80% in size
#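 48 h compound treatment of MCF7-BRCA1-FFLuc cells (phenol-red free MEM, 37 °C), then 15 min with luciferase substrate and luminescence imaging.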
# gsp ag – gsp mutant agonism | 340,000 compounds, 0.13% hits | Potency, µM (titrated, usually from 76.9 µM), hits mostly activators | AID 624287 | gsp mutant cells, cAMP HTRF, 30 min; active means well fitted activation curve with a large enough effect; inconclusive means small, poorly fitted or top-dose-only effect, or another doubt; inactive means no such curve, though single readings can be large or run the other way; cell line not stated here;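 further: phosphodiesterase inhibitor Ro 20-1724 added with compounds to block cAMP breakdown; nearly all actives have a fitted effect of over 60% in size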
#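 Cells stably selected in G418 were plated at 2000/well, grown 16-24 hr, then given compounds in DMSO with the PDE inhibitor […] (300 uM solution added) for 30 min at 37C; cAMP was read by HTRF.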
# IL2 activator – IL-2 activation; IL-2 activation reporter assay, cell-based qHTS; stimulated with anti-CD3/CD4/CD28 beads; in transgenic mouse T cells; activation, % (series mostly up to about 46 µM); 360,000 compounds, 0.065% hits; AID 652025; in the data active means activation above about 50%; inconclusive means mostly about 30% to 49%
#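 EGFP and DsRed fluorescence is measured by plate cytometry in unstimulated transgenic mouse T cells exposed to compound for 60 minutes, then stimulated 18 hours at 37 degrees C with anti-CD3/anti-CD4 beads plus anti-CD28.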
# gsp antagonist – antagonizes gsp, the McCune-Albright syndrome mutation | gsp-mutant cells, cAMP HTRF, 30 min | Potency, µM (titrated, usually from 76.9 µM), hits mostly inhibitors | 340,000 compounds, 0.4% hits | AID 624288; calls by dose curve; cell line not stated here;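 further: intracellular cAMP measured with PDE inhibitor Ro 20-1724 present during compound exposure; nearly all actives have a fitted effect of over 65% in size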
#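 Measurement of cellular cAMP by homogeneous time-resolved fluorescence following a 30 min compound exposure at 37C. The PDE inhibitor […] was present throughout; the assay buffer was DPBS with 0.05% BSA and 0.005% Tween 20.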
# Hits are given with their value; – = inactive; ? = inconclusive; · = not tested or not shown; [ ] = dose if it differs, or a comment. Rows were chosen to be rich in hits. Some 1.5% of all compounds tested hit in one or more screens of this group. Unless noted, the call rests on the fitted dose curve; in most records, active means well fitted curve in the direction sought with a large enough effect; inconclusive means small, poorly fitted or top-dose-only effect, or another doubt; inactive means no such curve, though single readings can be large; an effect the other way counts as inactive or inconclusive.
SMILES,mIDH1 inhibitor,BRCA1 expr act,gsp ag,IL2 activator,gsp antagonist
CCN1C(=O)[C@H]2[C@H]3[C@H](O)[C@H](O)CC(=O)[C@@H]3CC[C@H]2C1=O,·,–,·,·,·
Cc1cc(C)cc(-n2nnc(-c3nc(-c4ccc5c(c4)OCO5)no3)c2C)c1,–,·,·,·,·
COc1cc2c(-c3cc(F)cc(F)c3)c(-c3ccsc3)oc(=O)c2cc1OC,–,–,–,–,–
O=C(/C=C/c1ccco1)NCCc1ccccc1,–,6.3µM,–[15.4 µM],–,–
O=C(CCCOc1ccc(Cl)cc1)N1CCCCC1,–,12.6µM,–,–,–
O=S(=O)(Cc1ccco1)Cc1nc(-c2ccc(Cl)cc2)cs1,–,–,–[15.4 µM],–,–
CN(C)S(=O)(=O)c1ccc(C(=O)NCCSc2c(-c3ccccc3)[nH]c3ccccc23)cc1,–,·,·,·,·
CCC1CCCCN1C(=O)Cn1c(=O)n(-c2ccccc2C(F)(F)F)c(=O)c2c(C)c(C(=O)N(C)C)sc21 (configuration not stated),–,·,·,·,·
COc1ccccc1NC(=S)N/N=C/c1cccc(C)c1,–,–,–,–,–
COc1ccc(S(=O)(=O)NCCOc2ccc(Cl)cc2)cc1,–,–,–,–,–
CCCc1cc(C(=O)NCCc2ccccc2)no1,–,4µM,–,–,–
Cc1ccc(NC(=O)C(=S)NCc2ccco2)cc1,–,7.08µM,–,–,–[15.4 µM]
Cc1cc(NC(C)c2ccccc2)n2ncc(-c3ccccc3)c2n1 (configuration not stated),–,6.31µM,–,–,–
CCOC(=O)N1CCN(C(=O)CCN2C(=O)/C(=C\c3ccc(OC)c(OC)c3)SC2=S)CC1,–,–,?,93,·
C/C(=C\c1ccccc1)C(=O)Nc1nccs1,–,3.2µM,–[15.4 µM],–,–
CN(C)c1ccc(/C=N/NC(=O)c2ccccn2)cc1,–,–,–[15.4 µM],–,–
O=S(=O)(c1cccc(-c2cn3cccnc3n2)c1)N1CCCCCC1,–,–,?,–,–
CCOC(=O)Cc1csc(Nc2ccc(Cl)cc2)n1,–,–,–,–,–
COc1ccc(-c2csc(N3CCSCC3)n2)cc1,–,?,–[15.4 µM],–,–
COc1ccc(C(=O)CSc2nccn2C)cc1,–,8.9µM,–[15.4 µM],–,–
CCOc1ccc(NC(=O)CCc2c(C)nc3c4c(C)cc(C)nc4nn3c2C)cc1,–,·,·,·,·
Cn1c(CN2CCCC2)nc2cc(NC(=O)c3ccco3)ccc21,–,5.6µM,–,–,–
CC1=C(C(=O)N(C(C)C)C(C)C)CC(CC(=O)NC2CC2)C(=O)N1CCC1=CCCCC1 (configuration not stated),·,–,·,–,·
O=C(CSc1ncnc2sccc12)NCc1ccc2c(c1)OCO2,–,–,?,–,–
Cc1cc(C(=O)COC(=O)Cn2cnc3c2c(=O)n(C)c(=O)n3C)c(C)n1C,–,–,4µM,–,–
SMILES,mIDH1 inhibitor,BRCA1 expr act,gsp ag,IL2 activator,gsp antagonist
Cc1cccc(-c2nc(CSCC(=O)N3CCN(c4ccccn4)CC3)c(C)o2)c1,–,–,–,–,31.6µM
CCn1nnnc1Sc1nc(C)nc2scc(-c3ccccc3)c12,·,–,·,·,·
COc1cccc(CN2CCCN(S(=O)(=O)c3ccc(Br)cc3)CC2)c1,–,–,–,–,39.8µM
Cc1nn(-c2ccc(Cl)nn2)c(=O)c2ccccc12,–,11µM,–[15.4 µM],–,–
Fc1ccc(-c2onc3ccc(C4OCCO4)cc23)cc1,–,–,–[15.4 µM],–,11µM
COc1cccc(NC(=O)NCCC2=CCCCC2)c1,–,5µM,–,–,–
O=C(Nc1cccc(-c2nnc(-c3ccccc3)o2)c1)C1CC1,–,8.9µM,–[15.4 µM],–,–
COc1cc(OC)cc(C(=O)NC2=NCCS2)c1,–,–,–,–,–
CCOC(=O)c1ccc(N2C(=O)c3n[nH]c(-c4ccco4)c3C2c2ccc(C)cc2)cc1 (configuration not stated),–,–,·,·,·
CC1(C)CC(=O)C2=C(C1)N1C(=C(C#N)C2c2ccc(Cl)cc2)N=C(N)c2ccccc21 (configuration not stated),–,–,–,–,35µM
COc1ccccc1C1CCN(C(=O)c2ccccc2)CC1,–,–,–,–,–
O=C(N[C@@H](Cc1ccccc1)C(=O)NC1CCCCC1)c1ccco1,–,–,–,–,–
CCOc1ccc(NC(=O)Cn2cc(C(=O)c3ccc(F)cc3)c(=O)c3cc4c(cc32)OCO4)cc1,–,·,·,·,·
CCOc1ccccc1N1CCN(CC(=O)Nc2nccs2)CC1,–,–,–,–,·
O=c1cc(-c2ccsc2)oc2ccc(-c3ccc4cc[nH]c4c3)cc12,–,5.6µM,–,–,?
CC1CCCC(NC(=O)c2ccc3c(c2)OCCO3)C1C (configuration not stated),–,7.1µM,–,–,–
Cc1ccc(NC(=O)C2CCN(S(=O)(=O)c3cccc4nonc34)CC2)c(Cl)c1,–,–,·,·,·
Cc1ccc(-n2nc(C)c(C(=O)NCCCN3CCN(c4ccccc4F)CC3)c2-n2cccc2)cc1,–,·,·,·,·
COc1ccc2nc(NC(=O)CSc3ccccc3)sc2c1,–,10µM,–,–,–
Clc1ccc(/C=N/NC2=Nc3cccc4cccc2c34)cc1,–,–,–,70,–
Cc1cccc(OCCn2c(=O)sc3ccccc32)c1,–,3.55µM,–,–,–
Cc1ccccc1-c1cc(C(=O)Nc2sc(C(=O)OC(C)C)c(C)c2C#N)c2ccccc2n1,–,–,–,–,11µM
COCCNc1c2c(nc3c(-c4ccccc4)c(C)nn13)CCCC2,–,–,–,–,35µM
CC1CCC/C(=C(\C#N)c2nc(-c3cc4ccccc4oc3=O)cs2)C1 (configuration not stated),–,3.2µM,–,–,–
COc1ccccc1N1CCN(/N=C/C=C\c2ccco2)CC1,–,2.8µM,–,–,–
SMILES,mIDH1 inhibitor,BRCA1 expr act,gsp ag,IL2 activator,gsp antagonist
CSc1ccc(CCNC(=O)c2cccc3c2C(=O)N(C2CCCCC2)C3)cc1,–,–,–,–,–
CNc1ncc(C(=O)c2ccc(-c3ccccc3)cc2)s1,–,2.8µM,–,–,–
Cc1nc2ccn(Cc3ccco3)c(=O)c2cc1C(=O)NCc1ccc(F)cc1,–,·,·,·,·
Fc1ccccc1-c1ccc(-c2nc3ccc(Cl)cn3c2Nc2ccc(Cl)cc2)o1,·,–,·,·,·
Cc1nn(-c2ccccc2)c(/N=C/c2ccc(O)cc2)c1-c1ccccc1,–,5.6µM,–,–,–
CCN(CCn1cccn1)C(=O)CCc1nnc(CCCc2ccccc2)o1,–,12.6µM,?,–,–
COc1ccc(/C=C2\SC(=S)N(CCCCCC(=O)Nc3cc(C)on3)C2=O)cc1OC,–,–,–,80,–
COc1ccc(N(Cc2ccccc2)C(=O)c2nc(S(C)(=O)=O)ncc2Cl)cc1,–,·,·,·,·

# Screening results from PubChem BioAssay.
